CYP2C9 activ = CYP2C9 (human) activation; P11712; recombinant CYP2C9, luciferin-H conversion, luminescence; hits give high values; factor 1 = untreated enzyme, 0 = blocked; activation factor at 5 µM; 96,000 tested, 1.4% active;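 active = activation factor of 2 or more for CYP2C9 at a 5 µM dose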
CYP2C19 inhib = inhibitors of human CYP2C19 | P33261 | 96,000 tested, 21% active | inhibition, % at 5 µM | CYP2C19 Supersomes, luciferin-H EGE luminescence, 30 min;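 active = CYP2C19 inhibition above a set limit at 5 µM in the primary screen, cut at about 50% in these data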
Target sequence (P33261 whole entry, looked up): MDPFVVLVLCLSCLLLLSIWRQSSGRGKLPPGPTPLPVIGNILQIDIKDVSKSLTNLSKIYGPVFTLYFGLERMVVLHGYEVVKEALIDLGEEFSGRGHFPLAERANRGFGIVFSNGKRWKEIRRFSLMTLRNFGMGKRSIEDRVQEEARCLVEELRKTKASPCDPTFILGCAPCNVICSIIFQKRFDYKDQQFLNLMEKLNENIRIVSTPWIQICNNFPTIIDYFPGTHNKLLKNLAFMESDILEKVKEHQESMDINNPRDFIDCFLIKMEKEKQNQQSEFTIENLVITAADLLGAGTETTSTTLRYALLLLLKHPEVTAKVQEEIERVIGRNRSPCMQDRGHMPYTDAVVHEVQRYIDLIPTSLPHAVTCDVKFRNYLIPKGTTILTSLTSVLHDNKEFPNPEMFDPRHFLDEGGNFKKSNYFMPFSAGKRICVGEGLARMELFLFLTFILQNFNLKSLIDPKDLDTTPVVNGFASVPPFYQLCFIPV
CYP2C19 activ = cytochrome P450 2C19 (human) activation; recombinant CYP2C19, luciferin-H EGE luminescence; hits give high values; 0 = fully inhibited enzyme, 1 = untreated enzyme; AID 1025; 96,000 tested, under 10 active; P33261; activation factor at 5 µM;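 active = activation factor of at least 2 at 5 µM in the primary screen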
CYP2C9 inh = blocks human cytochrome P450 2C9; AID 777; 96,000 tested, 20% active; inhibition, % at 5 µM; CYP2C9 Supersomes, luciferin-H conversion, luminescence;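 active = blocking of liver enzyme CYP2C9 beyond about 50% at 5 µM, limit read from the data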
PostGolgi yeast = growth inhibition of a yeast mutant, post-Golgi transport screen. post-Golgi transport phenotypic cell assay. inhibition, % at 10 µM. 98,000 tested, 0.9% active. AID 739;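 also: yeast cells grown in 1536-well plates; yeast grown about 18 h at 30C before absorbance read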
PostGolgi ctrl = yeast control strain growth, post-Golgi counter-screen | efflux-deficient yeast background strain, growth absorbance A615, 16 h | 98,000 tested, 5% active | inhibition, % at 10 µM | AID 738
A number is an active result. Compounds with a hit are over-represented: about 32% of the library has one in this group of screens. Rule as the data show it, unless noted: active = inhibition above about 30%; inactive = the rest.

For Cc1cccc(Oc2cc(NC(=O)c3ccccc3)cc([N+](=O)[O-])c2)c1 the results were CYP2C9 activ inactive, CYP2C19 inhib inactive, CYP2C19 activ inactive, CYP2C9 inh inactive, PostGolgi yeast inactive and PostGolgi ctrl inactive.
For O=C(c1ccco1)N1CCN(C(=O)C2Cc3ccccc3CN2S(=O)(=O)c2ccc(F)cc2)CC1 (stereo not given) the results were CYP2C9 activ inactive, CYP2C19 inhib 76, CYP2C19 activ inactive, CYP2C9 inh inactive, PostGolgi yeast inactive and PostGolgi ctrl inactive.
Screening CC1(C)C(=O)Nc2ccccc2N1C(=O)COc1ccc(S(=O)(=O)N2CCOCC2)cc1Cl returned CYP2C9 activ inactive, CYP2C19 inhib inactive, CYP2C19 activ inactive, CYP2C9 inh 66, PostGolgi yeast inactive and PostGolgi ctrl inactive.
`CCCCOC(=O)CSc1nc(N)c(C#N)c(-c2ccc(OCC)cc2)c1C#N` gave CYP2C9 activ inactive, CYP2C19 inhib inactive, CYP2C19 activ inactive, CYP2C9 inh inactive, PostGolgi yeast inactive and PostGolgi ctrl inactive.
Screening COc1ccc(OC)c(NC(=O)Nc2ccc(Cl)cc2)c1 returned CYP2C9 activ inactive, CYP2C19 inhib inactive, CYP2C19 activ inactive, CYP2C9 inh inactive, PostGolgi yeast inactive and PostGolgi ctrl 41.
For CC1CCN(C2(O)C(=O)Nc3ccc([N+](=O)[O-])cc32)CC1 (stereo not given) the results were CYP2C9 activ inactive, CYP2C19 inhib inactive, CYP2C19 activ inactive, CYP2C9 inh 66.4, PostGolgi yeast inactive and PostGolgi ctrl inactive.
`CC(C)CCNC(=O)NC(=O)COC(=O)c1cc(S(=O)(=O)N2CCOCC2)ccc1N1CCCCC1` gave CYP2C9 activ inactive, CYP2C19 inhib inactive, CYP2C19 activ inactive, CYP2C9 inh inactive, PostGolgi yeast inactive and PostGolgi ctrl inactive.
For Cc1cc(SC(C)C(=O)Nc2c(C)n(C)n(-c3ccccc3)c2=O)nc2ccccc12 (stereo not given) the results were CYP2C9 activ inactive, CYP2C19 inhib 78, CYP2C19 activ inactive, CYP2C9 inh inactive, PostGolgi yeast inactive and PostGolgi ctrl inactive.
For Cc1cc(C)n(-c2nc(SCC(=O)NCC3CCCO3)c3c4c(sc3n2)CCCC4)n1 (stereo not given) the results were CYP2C9 activ inactive, CYP2C19 inhib 63, CYP2C19 activ inactive and CYP2C9 inh 85.
`CCOC(=O)C(C)Sc1nnc(Cc2cc(=O)[nH]c(=O)[nH]2)n1-c1ccc(OCC)cc1` (stereo not given) gave CYP2C9 activ inactive, CYP2C19 inhib inactive, CYP2C19 activ inactive, CYP2C9 inh inactive, PostGolgi yeast inactive and PostGolgi ctrl inactive.
For Cn1c(=O)n(C)c2cc(S(=O)(=O)Nc3ccccc3O)ccc21 the results were CYP2C9 activ inactive, CYP2C19 inhib 82.9, CYP2C19 activ inactive, CYP2C9 inh 58.6, PostGolgi yeast inactive and PostGolgi ctrl inactive.
CCOc1ccc(-c2nc(CSc3nnc(N)s3)cs2)cc1 was read as CYP2C9 activ inactive, CYP2C19 inhib inactive, CYP2C19 activ inactive, CYP2C9 inh inactive, PostGolgi yeast inactive and PostGolgi ctrl inactive.
Cn1c(C(=O)OCC(=O)NCC2CCCO2)cc2sccc21 (stereo not given) was read as PostGolgi yeast inactive and PostGolgi ctrl inactive.
`N#Cc1nn(-c2ccccc2)nc1N1CCCCC1` gave CYP2C9 activ inactive, CYP2C19 inhib inactive, CYP2C19 activ inactive, CYP2C9 inh 51, PostGolgi yeast inactive and PostGolgi ctrl inactive.
For Cc1ccc(-n2nnnc2SCC(=O)NCCC2=CCCCC2)c(C)c1 the results were CYP2C9 activ inactive, CYP2C19 inhib 71, CYP2C19 activ inactive, CYP2C9 inh 80, PostGolgi yeast inactive and PostGolgi ctrl inactive.
Screening COC(=O)c1nn(-c2ccc(OC)cc2)c(=O)cc1Oc1cccc(Cl)c1 returned CYP2C9 activ inactive, CYP2C19 inhib inactive, CYP2C19 activ inactive, CYP2C9 inh inactive, PostGolgi yeast inactive and PostGolgi ctrl inactive.
`O=C(NCCc1ccc(Cl)cc1)c1cnc2n(c1=O)CCS2` gave CYP2C9 activ inactive, CYP2C19 inhib 55, CYP2C19 activ inactive and CYP2C9 inh inactive.
Screening COc1ccc(OC)c(S(=O)(=O)N2CCCCCC2)c1 returned CYP2C9 activ inactive, CYP2C19 inhib inactive, CYP2C19 activ inactive, CYP2C9 inh inactive, PostGolgi yeast inactive and PostGolgi ctrl inactive.
`COc1ccc(CCNC(=O)c2noc3c2CCCC3)cc1OC` gave CYP2C9 activ inactive, CYP2C19 inhib inactive, CYP2C19 activ inactive, CYP2C9 inh inactive, PostGolgi yeast inactive and PostGolgi ctrl inactive.
Cc1ccnc(N2CCC(C(=O)Nc3cccc(C(F)(F)F)c3)CC2)n1 was read as CYP2C9 activ inactive, CYP2C19 inhib 91, CYP2C19 activ inactive, CYP2C9 inh inactive, PostGolgi yeast inactive and PostGolgi ctrl inactive.
For CCCCCCn1c(SCC(=O)c2c(N)n(C)c(=O)n(C)c2=O)nc2ccccc21 the results were CYP2C9 activ inactive, CYP2C19 inhib inactive, CYP2C19 activ inactive, CYP2C9 inh 74.6, PostGolgi yeast inactive and PostGolgi ctrl inactive.
`CCCS(=O)(=O)N1CCCC(C(=O)NCCCN(C)c2ccccc2)C1` (stereo not given) gave CYP2C9 activ inactive, CYP2C19 inhib inactive, CYP2C19 activ inactive, CYP2C9 inh inactive, PostGolgi yeast inactive and PostGolgi ctrl inactive.
Nc1ncc(Br)cc1S(=O)(=O)NCCC(=O)N1CCN(c2ncccn2)CC1 was read as CYP2C9 activ inactive, CYP2C19 inhib 59.6, CYP2C19 activ inactive, CYP2C9 inh inactive, PostGolgi yeast inactive and PostGolgi ctrl inactive.
`COC(=O)C1=C(C)NC(C)=C(C(=O)OC)C1c1cc2cc(C)ccc2[nH]c1=O` gave CYP2C9 activ inactive, CYP2C19 inhib inactive, CYP2C19 activ inactive, CYP2C9 inh inactive, PostGolgi yeast inactive and PostGolgi ctrl inactive.
For Cc1nnc(OCc2nc3ccccc3n2C)c2ccccc12 the results were CYP2C9 activ inactive, CYP2C19 inhib inactive, CYP2C19 activ inactive, CYP2C9 inh 59.0, PostGolgi yeast inactive and PostGolgi ctrl inactive.
`Clc1ccc(NCn2cncn2)nc1` gave CYP2C9 activ inactive, CYP2C19 inhib inactive, CYP2C19 activ inactive, CYP2C9 inh inactive, PostGolgi yeast inactive and PostGolgi ctrl inactive.
For COC(=O)CSc1nc(C)c(Oc2ccccc2)c(=O)[nH]1 the results were CYP2C9 activ inactive, CYP2C19 inhib 64.0, CYP2C19 activ inactive, CYP2C9 inh inactive, PostGolgi yeast inactive and PostGolgi ctrl inactive.
`COc1ccc(-c2nc(C#N)c(NCCc3ccccc3)o2)cc1` gave PostGolgi yeast inactive and PostGolgi ctrl inactive.
`COc1ccc(-c2cc(=Nc3ccc(C)cc3)c3ccccc3o2)cc1` gave CYP2C9 activ inactive, CYP2C19 inhib inactive, CYP2C19 activ inactive, CYP2C9 inh 53, PostGolgi yeast inactive and PostGolgi ctrl inactive.
Screening CC(=O)C1=C(C)N(Cc2ccco2)C(=O)C1(NC(=O)C1CCCCC1)C(F)(F)F (stereo not given) returned CYP2C9 activ inactive, CYP2C19 inhib inactive, CYP2C19 activ inactive, CYP2C9 inh inactive, PostGolgi yeast inactive and PostGolgi ctrl inactive.
